For this test, the system named is VDR:RXRa (NR concentration 270 nM, RXRa partner concentration 90 nM). Description: PBM binding z-score (relative to random genomic background probes); higher = stronger binding; sequences stand for … in GC…GCGATTGACAGCGTAGAATGAAGG
How it is done:
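Protein-binding microarray (Agilent 4x180K custom design, double-stranded 60-nt probes: 5' GC cap, 34-nt variable region, 24-nt constant primer region; full probe sequence given). Purified or IVT nuclear receptor:RXRα heterodimers (3:1 NR:RXRα, mostly 270:90 nM) or homodimers were incubated for 1 h in PBS with 2% milk and no ligand, then detected with Alexa488 antibodies. Fluorescence from o1-orientation probes (~5 replicates averaged) was converted to z-scores against 500 random hg19 background probes. Variable regions are seed direct-repeat (DR0–DR5) sites, all their single-nucleotide variants and half-site ablations.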
GAGACAGGGTCAAGGCCAGAGTACGCGTATTGAT gave a PBM binding z-score of 4.4.

Turning to CGTCCAAGGTCAAAGGTCAGTGCAGAGATGACGG, the PBM binding z-score was 6.57.

Consider TCATATAGGTAAACAAGTGAAAGTCCGTAAGTTA, for which the PBM binding z-score came to 1.09. Sequence TCTAGTTGGTCACGGAGGTCACTCACGACGGGTA displayed a PBM binding z-score of 5.6. The figure for AATAGCAGGCCAAGGGTCACTCAAGATTAGTCCG is 2.92; for GCTATTTGTTGAAAGGGCAACCGAATGATTCTCG it is 0.521; for ATCTCTAGGCAACCAAGTTCAGTGAATGCCGAAC it is 2.1. TCTATTAGTTGATTAGGGAAACCGAAACAGCGGA registered a PBM binding z-score of 0.846. GCTATTAGTTGAAAGTGCAACCGAATGATTCTCG: the PBM binding z-score stood at 0.133.

Take ATATGTAGGTTAGCTGGGGTCATTCGGACTAGGC: the PBM binding z-score turned out to be 6.4. The figure for GCAACTGGGGCAAAGCAGGTTACCATAAGGTTGG is 0.361; for CTACCACGGTGAACAAGGTCGTTGATTACTATTC it is 3.47. With ATCGAAAGGTCGTGAGATGAGTATACAGAAAGGC, the PBM binding z-score stood at 3.09. The figure for ATCGAAGGGTCGTGAGGTGAGTATACAGAAAGGC is 2.38; for CGTCCAAGGTCATAGGAGATCAGTGAAGACAGAT it is 4.3.

Sequence TTTTGTAGATCAAAGGTTAAGAAAGCCGAAGCCT returned a PBM binding z-score of 1.41. In turn, TCTAGGTGGTCAAAGGTCACACACTCGAAATGCG gave a PBM binding z-score of 5.38. As for CATCCAAGGTCATAGGAGGTCAGTGAAGACAGAT, the PBM binding z-score came to 6.74. In turn, ACTATTAGTTGAGACGAGCGCAACCGATAGGTTG returned a PBM binding z-score of -0.385. The figure for AGAACGAGGTTATTAAGATCAGGGAATTGCGGTC is 2.38; for ACTAGTCGGTCAGCTGAGGTCACACACAATTCGG it is 5.12; for ATCGAAAGGTCGACGAGGTGAGTATACACCGTTT it is 5.23. The figure for TTAACAAGGTGAAGGTCGTTGATCCCTCTGTAGA is 1.35; for CAAACTAGGTCACCAGAAGGTCAAAGTCCGCATG it is 5.66; for AGAACGAGGGCAATGAGTCGATAGCACGGGTGGC it is 2.39.

In turn, GCTTCTAGGTCAGGTTGGTCAGCTAACGGGTACG displayed a PBM binding z-score of 0.953.

For ACTCGGAGGACAAAGGTCCGAGCTACGCCAGTGA, the PBM binding z-score is -0.323. The same measure for ATCTCTAGGTAAAGATAGTTTAGTGAATGCAAAT: 0.322; for CCTTACGGGTCACGAGGTGATAGCACGACGAGCG: 4.18.

GCTATTATTTGAAAGGGCAACCGAATGATTCTCG had a PBM binding z-score of 0.646. The same measure for TCTGGTAGGTCAACGATGGTCAGCTAATCTGCTA: 2.2; for ACTATTAGTTGCCTTAGGGCAACCGATACGACGC: -0.026. The same measure for CCTACTGGGCCACGAAAGGTCATTAATTCAGTGA: 3.74. The figure for AATACAGGGTCACCAGGCCAGAGTAGGTACGAAT is 4.82; for GCTGCTAGGTCAGCTTGGTCAGCTAACGGGTACG it is 0.54; for AGTCAAAGTTCAGGACGAGGTAACGTATAGCACG it is 3.14. Consider CCAGACAGGTGAGAAGGTAACTCCGCCTCGATTA, for which the PBM binding z-score was -0.335. The same measure for CGAACTAGGTCAGAACAGGACACTGAAGGATGAT: 1.14. TCTATTAGTTGATTAGGGTAACCGAAACAGCGGA yielded a PBM binding z-score of 0.996. For TCTTGCAGATCAATAGAGGTTAAGAAAGTGCGCT, the PBM binding z-score was determined as 1.79.

These data come from the supplement of paper PMC6555819.
